Screens (PubChem)
The list is not random: actives were taken first. Their share in the collection is about 2.5%.
HTT-AS promoter – activates huntingtin-antisense promoter activity; Potency, µM (top dose mostly 57.5 µM), usual class: activators; 48,000 tested, 0.24% active; HEK293 HTT-AS promoter firefly luciferase reporter, 24 h; response scale: percent change from vehicle, -100% = no light; further: nearly all actives have a fitted effect of over 55% in size
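HEK293 Fluc reporter, 2,500 cells/well, 24 h pre-culture; cpds up to 57.5 uM final, 24 h 37 degrees C; Dual-Glo, 10 min RT; normalized vehicle = 0%, zero RLU = -100%.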
NTMT1 inh – blocks human N-terminal methyltransferase 1 activity; NTMT1 MTase-Glo SAH luminescence, purified enzyme; Potency, µM (titrated, usually from 114 µM), hits mostly inhibitors; 59,000 tested, 2.5% active; AID 1645870; further: nearly all actives have a fitted effect of over 65% in size
Target sequence (Q9BV86 whole entry, looked up): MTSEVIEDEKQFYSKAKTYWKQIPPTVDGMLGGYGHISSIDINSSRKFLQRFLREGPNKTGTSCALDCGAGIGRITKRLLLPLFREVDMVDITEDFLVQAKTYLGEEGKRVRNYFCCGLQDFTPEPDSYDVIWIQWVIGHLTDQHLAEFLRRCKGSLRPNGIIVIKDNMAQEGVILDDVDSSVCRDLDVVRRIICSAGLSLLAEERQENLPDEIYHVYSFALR
GALK inhibitor – inhibits human galactokinase; P51570; recombinant GALK, Kinase-Glo ATP luminescence, 1 h; Potency, µM (top dose mostly 57.5 µM), actives largely listed as inhibitors; 44,000 tested, under 10 active; AID 1347072
Target sequence (P51570 whole entry, looked up): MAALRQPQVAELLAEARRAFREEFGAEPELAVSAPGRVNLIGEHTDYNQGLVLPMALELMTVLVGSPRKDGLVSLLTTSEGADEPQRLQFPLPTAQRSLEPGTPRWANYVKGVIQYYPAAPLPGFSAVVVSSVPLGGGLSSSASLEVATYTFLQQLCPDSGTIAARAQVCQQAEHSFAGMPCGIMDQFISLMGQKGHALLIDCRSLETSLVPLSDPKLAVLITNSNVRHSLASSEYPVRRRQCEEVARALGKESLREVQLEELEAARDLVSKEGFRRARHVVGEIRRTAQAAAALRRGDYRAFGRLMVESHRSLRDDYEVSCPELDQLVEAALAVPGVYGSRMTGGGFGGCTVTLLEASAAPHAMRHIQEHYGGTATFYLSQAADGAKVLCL
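Luminescent ATP-depletion readout (Kinase-Glo Plus) after 1 h room-temperature incubation of human GALK (5 nM) with galactose 100 µM and ATP 35 µM, pH 8.0 HEPES/Mg2+ buffer; compounds tested in qHTS format.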
PTAP-TSG101 blk – blocks PTAP binding to human TSG101, validation. Fluorescence polarization, FITC-PTAP peptide/Tsg101, 20 min. 44,000 tested, under 10 active. Q99816. AID 1347069. Potency, µM (series often up to 115 µM), actives largely listed as inhibitors
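FITC-labeled PTAP peptide (50 nM final) binding to Tsg101 binding domain (10 uM final) read by fluorescence polarization after 20 min at r.t. in HEPES pH 7.5 buffer. Actives by CRC class, <25 µM.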
HTT prom inh – inhibits huntingtin promoter activity | HEK293 HTT promoter firefly luciferase reporter, 24 h | Potency, µM (highest dose often 57.5 µM), most hits filed as inhibitors | 48,000 tested, 0.93% active; further: nearly all actives have a fitted effect of over 50% in size
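HEK293 luciferase promoter-reporter cells (2,500/well) plated 24 h, then compounds added at up to 57.5 uM final for 24 h at 37 °C. Firefly luminescence by Dual-Glo, normalized to vehicle (0%) and zero RLU (-100%).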
SKOV3 invasion – ovarian cancer metastasis inhibition, 3D TME model | Potency, µM (doses to about 45.8 µM), hits mostly inhibitors | AID 1963576 | SKOV3ip1-GFP adhesion/invasion on 3D omental model, fluorescence | 46,000 tested, 0.1% active; further: nearly all actives have a fitted effect of over 65% in size
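Adhesion/invasion was scored as fixed GFP-labeled SKOV3ip1 cell counts (488/509 nm), normalized to DMSO and tomatine controls. Cancer cells in serum-free medium, with four compound doses (0.36-46 umol/L), sat 2 hr at RT then 16 hr at 37 C on a 48 hr fibroblast/mesothelial/ECM culture.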
Of the large screens only hits and unclear results are named; the others gave an inactive call; ! = not confirmed by another sample. The call rests on the fitted dose curve; in most records, active means well fitted curve in the direction sought with a large enough effect; inconclusive means small, poorly fitted or top-dose-only effect, or another doubt; inactive means no such curve, though single readings can be large; an effect the other way counts as inactive or inconclusive.

CCCCOc1ccc(C(=O)Nc2onc3c2CCCC3)cc1	HTT-AS promoter 12.6µM
C#CC1(O)CC[C@H]2[C@@H]3CCC4=CCCC[C@@H]4[C@H]3CC[C@@]21C (some centres not stated)	none (no result: GALK inhibitor, PTAP-TSG101 blk, SKOV3 invasion)
CCCNS(=O)(=O)c1ccc2nc(NC(=O)c3ccc(F)cc3)sc2c1	NTMT1 inh 8.91µM, HTT prom inh inconclusive
Nc1ccc(O)c(C(=O)O)c1	NTMT1 inh 40µM (no result: GALK inhibitor, PTAP-TSG101 blk, SKOV3 invasion)
COc1ccc([C@H]2Cc3cccc(O)c3C(=O)O2)cc1	none (no result: HTT-AS promoter, GALK inhibitor, PTAP-TSG101 blk, HTT prom inh, SKOV3 invasion)
Cc1cccc(N2CCN(C(=O)C3CCN(S(=O)(=O)c4c(C)noc4C)CC3)CC2)c1C	NTMT1 inh inconclusive, HTT prom inh 14µM
O=C(NCc1cccc(Cl)c1)C1CCN(c2nn3cc(-c4ccc(F)cc4)nc3s2)CC1	none
CCN1CCC(N(Cc2ccc(F)cc2)C(=O)Nc2cc(Cl)ccc2C(=O)OC)CC1	SKOV3 invasion 11µM
CCOc1ccc(NC(=O)Cn2c(=O)oc3cc(S(=O)(=O)N4CCCCCC4)ccc32)cc1	HTT prom inh inconclusive
COc1ccc(-c2nc3c4ccccc4n(CC(=O)N4CCN(c5ccc(F)cc5)CC4)c(=O)n3n2)cc1	NTMT1 inh 89µM
COc1ccc(-n2c(SCC(=O)NCc3ccc(C)cc3)nc3n[nH]c(C)c3c2=N)cc1	none
COc1ccc(OC)c(CCNc2ncnc3onc(C)c23)c1	HTT prom inh 16µM
COc1ccc(-c2cn3nc(N4CCCC(C(=O)Nc5ccc(Cl)cc5C)C4)sc3n2)cc1 (configuration not stated)	none
COc1cc2c(cc1O)CC[C@@H]1[C@@H]2CC[C@]2(C)[C@@H](O)CC[C@@H]12	NTMT1 inh 35µM (no result: HTT-AS promoter, GALK inhibitor, PTAP-TSG101 blk, HTT prom inh, SKOV3 invasion)
CS(=O)(=O)c1ccc(C(=O)OCC(=O)N2Cc3ccccc3C2)cc1[N+](=O)[O-]	none (no result: HTT-AS promoter, GALK inhibitor, PTAP-TSG101 blk, HTT prom inh, SKOV3 invasion)
CN[C@H]1CC[C@@H](c2ccc(Cl)c(Cl)c2)c2ccccc21	NTMT1 inh 28µM!, HTT prom inh inconclusive (no result: GALK inhibitor, PTAP-TSG101 blk, SKOV3 invasion)
Cc1ccc(-c2nccc(=O)n2CC(=O)N(C)C(C)c2ccco2)cc1 (configuration not stated)	none (no result: HTT-AS promoter, GALK inhibitor, PTAP-TSG101 blk, HTT prom inh, SKOV3 invasion)
CCOc1ccccc1CNC(=O)C1CCN(c2nnc(C)c3c(C)n(-c4ccc(C)cc4)nc23)CC1	NTMT1 inh inconclusive, HTT prom inh inconclusive, SKOV3 invasion 7.9µM
C=CC1(C)C=C2C(=O)OC(=O)C3=C(CCCC3(C)C)C2(O)CC1 (configuration not stated)	none (no result: HTT-AS promoter, GALK inhibitor, PTAP-TSG101 blk, HTT prom inh, SKOV3 invasion)
CCOC(=O)c1cnc2ccc(OC)cc2c1NCCc1ccccc1	HTT prom inh 32µM
Cc1ccc2oc(-c3ccc(Cl)cc3)c(O)c(=O)c2c1	HTT-AS promoter 2.5µM
CC(C)c1ccc(C2Sc3ccccc3NC3=C2C(=O)c2ccccc23)cc1 (configuration not stated)	HTT prom inh 13µM
O=C(O)c1ccccc1C(=O)Nc1ccc(-c2ccccc2)cc1	NTMT1 inh 8.6µM!, HTT prom inh inconclusive (no result: GALK inhibitor, PTAP-TSG101 blk)
CCCCOc1ccc(CC/C=C2\SC(=O)N(CCN)C2=O)cc1	NTMT1 inh 50.1µM (no result: HTT-AS promoter, GALK inhibitor, PTAP-TSG101 blk, HTT prom inh, SKOV3 invasion)
CCOC(=O)c1[nH]c2c(c1C)C(=S)CC(c1ccco1)C2 (configuration not stated)	NTMT1 inh 40µM (no result: HTT-AS promoter, GALK inhibitor, PTAP-TSG101 blk, HTT prom inh, SKOV3 invasion)
CC(C)c1ccc(NC(=O)Cn2c(=O)oc3cc(S(=O)(=O)N4CCCC4)ccc32)cc1	HTT prom inh 14.1µM
CC1CCCN(C(=O)c2cc3ccc4cccnc4c3[nH]2)C1 (configuration not stated)	NTMT1 inh inconclusive, HTT prom inh inconclusive
C[C@@H]1CCC2C(C)(C)[C@H](O)[C@H](O)C[C@]2(C)[C@@]12Cc1c(O)cc3c(c1O2)CN(CCCC(=O)O)C3=O (some centres not stated)	none (no result: HTT-AS promoter, GALK inhibitor, PTAP-TSG101 blk, HTT prom inh, SKOV3 invasion)
Cc1nc2c(-c3ccccc3)c(C)[nH]n2c(=O)c1Cc1ccc(Br)cc1	NTMT1 inh inconclusive, HTT prom inh 13µM, SKOV3 invasion inconclusive
Cc1ccc(S(=O)(=O)Nc2ccccc2C(=O)Nc2ccc(-c3ccccc3)nc2)cc1	none (no result: HTT-AS promoter, GALK inhibitor, PTAP-TSG101 blk, HTT prom inh, SKOV3 invasion)
CC1CC2(O)OC(=O)C3=C2C(CCC3)[C@@]12C[C@@H](c1ccoc1)OC2=O (some centres not stated)	none (no result: HTT-AS promoter, GALK inhibitor, PTAP-TSG101 blk, HTT prom inh, SKOV3 invasion)
O=C(c1cc2ccc3cccnc3c2[nH]1)N1CCCCC1	HTT-AS promoter inconclusive, NTMT1 inh 40µM
CC(=C\C(C)O)/C=C(\C)C(=O)CC1CC(CC(N)=O)CC(=O)O1 (configuration not stated)	none (no result: HTT-AS promoter, GALK inhibitor, PTAP-TSG101 blk, HTT prom inh, SKOV3 invasion)
Cc1noc(C)c1S(=O)(=O)N1CCC(C(=O)N2CCN(c3ccccc3)CC2)CC1	none
C/C=C(\C)C(=O)OC[C@H]1O[C@H](O[C@H]2O[C@H](CO)[C@@H](OC(=O)/C(C)=C/C)[C@H](O)[C@H]2O[C@@H]2O[C@H](CO)[C@@H](O)[C@H](O)[C@H]2O)[C@H](O[C@@H]2O[C@H](CO)[C@@H](O)[C@H](O)[C@H]2O)[C@@H](O)[C@@H]1O	none (no result: HTT-AS promoter, GALK inhibitor, PTAP-TSG101 blk, HTT prom inh, SKOV3 invasion)
Nc1nc(=S)c2[nH]cnc2[nH]1	NTMT1 inh 3.55µM, HTT prom inh inconclusive (no result: GALK inhibitor, PTAP-TSG101 blk)
Cc1cc(Nc2ncc(Cl)c(Nc3ccccc3S(=O)(=O)C(C)C)n2)c(OC(C)C)cc1C1CCNCC1	NTMT1 inh 14µM (no result: HTT-AS promoter, GALK inhibitor, PTAP-TSG101 blk, HTT prom inh, SKOV3 invasion)
Cc1ccc(C2=CC(c3ccc(Cl)cc3)n3nc(-c4ccc(C)cc4)nc3N2)cc1 (configuration not stated)	HTT prom inh inconclusive
Oc1cccc2cc(N3CCCC3)cnc12	none (no result: HTT-AS promoter, GALK inhibitor, PTAP-TSG101 blk, HTT prom inh, SKOV3 invasion)
CN1C(=O)CCc2cc(S(=O)(=O)Nc3ccc(Cl)c(Cl)c3)ccc21	none (no result: HTT-AS promoter, GALK inhibitor, PTAP-TSG101 blk, HTT prom inh, SKOV3 invasion)
COc1cc2c(=O)n(CCc3ccccc3)c(=O)n(CC(=O)Nc3ccccc3)c2cc1OC	NTMT1 inh 79.4µM, SKOV3 invasion inconclusive
